PubChem BioAssay (NCI)
Compounds without any hit were thinned out: in the full panel of roughly 83,000, 20% have a hit.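 Values shown are percent growth following 48 h exposure of cells in 96-well plates to a single concentration of compound; below 10 was considered active.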 The source made the active and inactive calls.

Key:
Assay in all cases: NCI-60 one-dose screen, 48 h (100 = growth as untreated, 0 = no growth, -100 = all killed)
Settings in all cases: 10 µM unless noted
[1] = test system: HCT-15 colon
[2] = test system: HT29 colon
[3] = test system: SNB-75 CNS
[4] = test system: SNB-19 CNS
[5] = test system: U251 CNS
[6] = test system: PC-3 prostate
[7] = test system: SK-MEL-5 melanoma
[8] = test system: UACC-62 melanoma
[9] = test system: LOX IMVI melanoma
[10] = test system: SK-MEL-28 melanoma

Measured: growth

Nc1nc(NC2CC2)cc(-c2cccc(Cl)c2Cl)n1
inactive: [1] 25% | [2] 13.6% | [3] 39.2% | [4] 59.1% | [5] 39.1% | [6] 64.6% | [7] 46.5% | [8] 36.1% | [9] 40.7% | [10] 68.7%

C[C@@H]1CC2C3CCC4=CC(=O)C=C[C@]4(C)[C@@]3(Cl)[C@@H](O)C[C@]2(C)[C@@]1(OC(=O)c1ccco1)C(=O)CCl (stereo not given in full)
inactive: [1] 79.7% | [2] 70.8% | [3] 86.3% | [4] 86% | [5] 85% | [6] 49.9% | [7] 55% | [8] 42% | [10] 88.9%

COC(=O)C(Br)(C(=O)OC)C(Br)C(Br)C(Br)c1ccccc1 (stereo not given)
inactive: [2] 32.3% | [3] 92.4% | [4] 98.6% | [5] 81.5% | [6] 93.3% | [7] 98.4% | [8] 60.2% | [10] 108%
active: [1] -37.8% | [9] 9.1%

CS(=O)(=O)c1ccc(C(=O)Nc2ccc(Cl)c(-c3ccccn3)c2)c(Cl)c1
inactive: [1] 22.7% | [3] 14% | [4] 51.1% | [5] 15.5% | [7] 10.9% | [8] 19.7% | [10] 23.2%
active: [2] -7.2% | [6] 7.55%

COc1ccc(-c2ccc(-c3ccc(C(=N)N)s3)s2)cc1
active: [1] -73.7% | [2] -81.9% | [3] -84.2% | [4] -61.9% | [5] -70.3% | [6] -92.8% | [7] -97.8% | [8] -91% | [9] -74.7% | [10] -75.5%

Cc1cccc(/C=N/n2c(-c3ccc(Cl)cc3)nc3c(Br)cc(Br)cc3c2=O)c1
inactive: [1] 70.5% | [2] 67.9% | [3] 45.9% | [4] 62% | [5] 43% | [6] 21.4% | [7] 38.5% | [8] 35.5% | [10] 60.7%

CC(=O)Nc1c(Br)cc2c(c1Br)Cc1cc(Br)ccc1-2
inactive: [1] 91.7% | [2] 52.8% | [3] 74.3% | [4] 79.4% | [5] 12.8% | [6] 67.8% | [7] 88.2% | [8] 72.2% | [9] 20.7% | [10] 98.3%

O/N=C1\c2ccccc2-c2ccc(Br)cc21
inactive: [1] 102% | [2] 101% | [3] 107% | [4] 104% | [5] 104% | [6] 101% | [7] 104% | [8] 105% | [9] 105% | [10] 118%

O=C(Nc1ccncc1)C(=O)c1cn(S(=O)(=O)c2cccc(Cl)c2F)c2ccccc12
inactive: [1] 50% | [2] 50% | [3] 80.7% | [4] 82.7% | [5] 73.6% | [6] 75.8% | [7] 57.5% | [8] 57% | [10] 95.1%

NC(=O)c1ccc[n+](Cc2ccccc2)c1
inactive: [1] 96.7% | [2] 101% | [3] 95.1% | [4] 106% | [5] 92.8% | [6] 94.6% | [7] 97.6% | [8] 99.7% | [9] 95.6% | [10] 103%

Cc1c(C(=O)CCl)c(=O)n(-c2ccccc2)n1C
inactive: [1] 40% | [2] 36.2% | [3] 76.3% | [4] 94.5% | [5] 65.8% | [6] 55.5% | [7] 87.9% | [8] 74.1% | [10] 65%
